Experimental data from ChEMBL document CHEMBL1961873, “Compounds: GSK PKIS; Assays: Nanosyn kinase panel” (2012).

What was measured:
[1] = biological target: 5'-AMP-activated protein kinase catalytic subunit alpha-2 (Homo sapiens) (UniProt P54646); settings: at 1 µM
[2] = biological target: T1, NUAK family SNF1-like kinase 1 (Homo sapiens) (UniProt O60285); settings: at 0.1 µM
T1 sequence (whole entry): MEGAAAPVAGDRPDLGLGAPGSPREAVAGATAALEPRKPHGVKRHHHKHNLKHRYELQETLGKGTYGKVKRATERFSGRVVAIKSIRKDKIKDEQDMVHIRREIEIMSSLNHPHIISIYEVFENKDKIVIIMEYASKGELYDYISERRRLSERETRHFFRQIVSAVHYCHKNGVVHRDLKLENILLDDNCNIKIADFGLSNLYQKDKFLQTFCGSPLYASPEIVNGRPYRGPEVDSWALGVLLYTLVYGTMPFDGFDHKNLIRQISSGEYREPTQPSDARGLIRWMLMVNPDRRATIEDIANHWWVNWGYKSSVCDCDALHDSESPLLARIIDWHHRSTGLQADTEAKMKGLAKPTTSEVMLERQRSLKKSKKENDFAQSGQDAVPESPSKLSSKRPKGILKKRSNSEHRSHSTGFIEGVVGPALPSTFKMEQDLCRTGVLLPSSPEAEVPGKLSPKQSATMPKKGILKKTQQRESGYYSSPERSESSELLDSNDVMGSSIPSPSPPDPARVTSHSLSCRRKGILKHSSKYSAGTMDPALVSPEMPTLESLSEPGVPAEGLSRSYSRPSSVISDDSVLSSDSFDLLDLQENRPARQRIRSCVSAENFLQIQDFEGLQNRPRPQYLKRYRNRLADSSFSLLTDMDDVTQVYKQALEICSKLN

[3] = biological target: T1, NUAK family SNF1-like kinase 1 (Homo sapiens); settings: at 1 µM
[4] = biological target: T2, Serine/threonine-protein kinase BRSK1 (Homo sapiens) (UniProt Q8TDC3); settings: at 0.1 µM
T2 sequence (whole entry): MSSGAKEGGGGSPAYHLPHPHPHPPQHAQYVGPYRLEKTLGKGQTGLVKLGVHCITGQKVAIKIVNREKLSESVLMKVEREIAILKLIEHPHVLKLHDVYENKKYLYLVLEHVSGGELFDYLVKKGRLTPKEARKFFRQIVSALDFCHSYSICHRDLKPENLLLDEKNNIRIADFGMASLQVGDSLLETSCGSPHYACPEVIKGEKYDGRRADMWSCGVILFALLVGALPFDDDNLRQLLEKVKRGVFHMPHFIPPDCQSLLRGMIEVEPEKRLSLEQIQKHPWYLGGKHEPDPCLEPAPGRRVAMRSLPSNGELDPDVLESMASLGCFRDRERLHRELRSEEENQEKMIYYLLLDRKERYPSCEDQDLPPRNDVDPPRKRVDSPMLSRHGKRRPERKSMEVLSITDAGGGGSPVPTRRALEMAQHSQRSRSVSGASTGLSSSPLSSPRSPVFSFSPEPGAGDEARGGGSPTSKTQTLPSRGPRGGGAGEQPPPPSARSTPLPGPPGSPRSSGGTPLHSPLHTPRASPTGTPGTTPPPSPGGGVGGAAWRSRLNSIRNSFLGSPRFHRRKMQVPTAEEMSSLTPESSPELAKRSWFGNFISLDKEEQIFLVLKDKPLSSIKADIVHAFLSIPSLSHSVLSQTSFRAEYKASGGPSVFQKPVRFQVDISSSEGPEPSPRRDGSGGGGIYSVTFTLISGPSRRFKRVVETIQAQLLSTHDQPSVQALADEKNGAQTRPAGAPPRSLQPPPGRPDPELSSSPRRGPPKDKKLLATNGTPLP

[5] = biological target: T2, Serine/threonine-protein kinase BRSK1 (Homo sapiens); settings: at 1 µM
[6] = biological target: T3, Serine/threonine-protein kinase BRSK2 (Homo sapiens) (UniProt Q8IWQ3); settings: at 0.1 µM
T3 sequence (whole entry): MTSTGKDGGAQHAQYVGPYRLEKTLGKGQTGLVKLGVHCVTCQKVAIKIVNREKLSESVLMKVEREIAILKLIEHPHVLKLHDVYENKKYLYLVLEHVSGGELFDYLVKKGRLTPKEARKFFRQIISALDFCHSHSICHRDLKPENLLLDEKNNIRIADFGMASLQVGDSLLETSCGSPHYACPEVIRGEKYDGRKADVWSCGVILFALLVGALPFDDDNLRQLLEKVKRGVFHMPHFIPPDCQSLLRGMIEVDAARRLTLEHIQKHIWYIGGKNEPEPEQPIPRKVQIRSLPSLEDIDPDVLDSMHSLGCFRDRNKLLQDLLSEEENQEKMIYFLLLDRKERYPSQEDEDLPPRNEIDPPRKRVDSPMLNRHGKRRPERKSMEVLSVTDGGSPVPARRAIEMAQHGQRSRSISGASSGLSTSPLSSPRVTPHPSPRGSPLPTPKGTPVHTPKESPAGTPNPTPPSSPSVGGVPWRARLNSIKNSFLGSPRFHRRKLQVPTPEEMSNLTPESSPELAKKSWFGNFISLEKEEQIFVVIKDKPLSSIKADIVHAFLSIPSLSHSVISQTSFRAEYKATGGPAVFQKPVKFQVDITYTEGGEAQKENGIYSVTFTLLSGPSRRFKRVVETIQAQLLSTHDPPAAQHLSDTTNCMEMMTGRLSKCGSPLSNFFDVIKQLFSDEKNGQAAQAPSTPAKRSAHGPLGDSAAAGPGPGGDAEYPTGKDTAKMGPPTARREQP

[7] = biological target: T3, Serine/threonine-protein kinase BRSK2 (Homo sapiens); settings: at 1 µM
[8] = biological target: Calcium/calmodulin-dependent protein kinase type 1D (Homo sapiens) (UniProt Q8IU85); settings: at 0.1 µM
[9] = biological target: Calcium/calmodulin-dependent protein kinase type 1D (Homo sapiens) (UniProt Q8IU85); settings: at 1 µM
[10] = biological target: Calcium/calmodulin-dependent protein kinase type II subunit alpha (Homo sapiens) (UniProt Q9UQM7); settings: at 0.1 µM;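 also: reported values are averages (mean inhibition of CAMK2A)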
Calcium/calmodulin-dependent protein kinase type II subunit alpha (Homo sapiens), sequence (Q9UQM7 whole entry): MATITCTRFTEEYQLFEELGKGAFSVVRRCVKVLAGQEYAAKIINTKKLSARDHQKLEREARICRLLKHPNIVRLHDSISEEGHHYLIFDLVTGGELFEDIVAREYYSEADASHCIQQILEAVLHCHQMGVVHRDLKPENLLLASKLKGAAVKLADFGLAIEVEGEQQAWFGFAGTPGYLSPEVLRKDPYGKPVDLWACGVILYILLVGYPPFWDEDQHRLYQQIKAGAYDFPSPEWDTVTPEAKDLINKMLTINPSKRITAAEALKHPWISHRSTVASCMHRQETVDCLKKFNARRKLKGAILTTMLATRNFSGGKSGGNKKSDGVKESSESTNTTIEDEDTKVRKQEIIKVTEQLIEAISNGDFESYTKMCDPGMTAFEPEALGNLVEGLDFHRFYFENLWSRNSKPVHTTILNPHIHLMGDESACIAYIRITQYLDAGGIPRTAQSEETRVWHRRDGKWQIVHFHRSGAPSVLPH

5'-AMP-activated protein kinase catalytic subunit alpha-2 (Homo sapiens), sequence (P54646 whole entry, looked up): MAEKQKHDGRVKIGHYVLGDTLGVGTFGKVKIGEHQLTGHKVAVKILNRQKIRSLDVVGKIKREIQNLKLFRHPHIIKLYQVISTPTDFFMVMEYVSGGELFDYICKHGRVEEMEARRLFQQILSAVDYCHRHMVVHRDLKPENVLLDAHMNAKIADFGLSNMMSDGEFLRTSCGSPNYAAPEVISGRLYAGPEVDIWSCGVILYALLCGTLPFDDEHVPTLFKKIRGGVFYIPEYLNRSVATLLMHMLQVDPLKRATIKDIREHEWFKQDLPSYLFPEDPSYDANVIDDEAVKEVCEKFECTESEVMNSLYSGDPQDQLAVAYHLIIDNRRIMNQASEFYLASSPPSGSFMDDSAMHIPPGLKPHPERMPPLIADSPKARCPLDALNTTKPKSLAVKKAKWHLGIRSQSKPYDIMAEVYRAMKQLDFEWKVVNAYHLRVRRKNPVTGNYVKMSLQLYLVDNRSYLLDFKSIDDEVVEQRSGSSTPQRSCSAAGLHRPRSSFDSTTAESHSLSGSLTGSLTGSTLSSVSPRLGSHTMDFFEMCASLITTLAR
Calcium/calmodulin-dependent protein kinase type 1D (Homo sapiens), sequence (Q8IU85 whole entry, looked up): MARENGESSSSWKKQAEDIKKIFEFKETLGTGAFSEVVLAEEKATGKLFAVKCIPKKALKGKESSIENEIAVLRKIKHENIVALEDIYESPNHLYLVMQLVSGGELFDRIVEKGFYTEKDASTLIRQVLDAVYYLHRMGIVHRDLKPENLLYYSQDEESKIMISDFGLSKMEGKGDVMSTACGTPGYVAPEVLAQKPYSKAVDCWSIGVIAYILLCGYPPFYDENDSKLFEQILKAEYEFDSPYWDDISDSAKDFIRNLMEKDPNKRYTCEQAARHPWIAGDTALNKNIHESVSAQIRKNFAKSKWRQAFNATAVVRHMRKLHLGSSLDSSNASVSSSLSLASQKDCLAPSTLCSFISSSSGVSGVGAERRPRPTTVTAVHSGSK

Compound | inhibition [1] [%] | inhibition [2] [%] | inhibition [3] [%] | inhibition [4] [%] | inhibition [5] [%] | inhibition [6] [%] | inhibition [7] [%] | inhibition [8] [%] | inhibition [9] [%] | inhibition [10] [%]
O=C1Nc2ccc(I)cc2C1=Cc1cc(Br)c(O)c(Br)c1 | 3.18 | -1.04 | 3.51 | 3.87 | 0.15 | 0.3 | 2.23 | 1.27 | 2.96 | 4.96
COc1cc2ncn(-c3cc(OCc4ccccc4C(F)(F)F)c(C(C)=O)s3)c2cc1OC | 2.21 | -0.05 | 3.5 | 2.73 | 4.41 | 3.99 | 4.95 | -0.05 | -0.22 | 4.56
NC(=O)Cc1ccccc1Oc1nccc(-c2c(-c3ccc(F)cc3)ncn2C2CCNCC2)n1 | 2.59 | 0.84 | 2.97 | 4.71 | 6.12 | 4.74 | 5.25 | 0.63 | 1.65 | 2.81
Clc1ccc(CNc2nccc(-c3cnn4ncccc34)n2)cc1 | 0.84 | 3.31 | 9.78 | 0.41 | 1.49 | 1.65 | 4.48 | 1.73 | 1.01 | 2.51
NC(=O)c1cc(-c2ccc(F)cc2)cc(-c2ccncc2)c1N | 2.48 | -0.64 | -1.26 | 0.38 | -1.89 | 1.65 | 2.63 | -0.61 | 0.29 | 3.47
Cc1ccc(C(=O)NC2CCC2)cc1-c1ccc(C(=O)NCC2CC2)cc1 | 0.57 | 0.27 | 5.25 | 1.77 | 3.1 | 1.53 | 4.25 | 0.09 | 2.93 | 3.06
NS(=O)(=O)c1ccc(N/N=C2\C(=O)Nc3ccc(C(=O)NCCCn4ccnc4)cc32)cc1 | 26.3 | 19.4 | 66.4 | 4.96 | 31.2 | 8.96 | 46 | 0.1 | 2.23 | 3.04
CCc1nccc2c1nc(-c1nonc1N)n2CC | 2 | 2.71 | 4.47 | 0.98 | 4.27 | 2.16 | 4.53 | 1.07 | 1.8 | 0.2
NC(=O)c1cc(-c2ccncc2)cc(-c2ccccc2)c1N | 4.03 | 0.7 | 1.68 | 2.46 | 4.23 | 1.64 | 2.72 | 0.15 | 1.27 | 2.51
COc1cc(Nc2ncc3c(C)nc(-c4cccc(Oc5ccccc5)c4)n3n2)cc(OC)c1OC | 7.86 | 4.33 | 26.4 | 1.68 | 2.44 | 0.74 | 3.26 | 1.34 | 3.48 | 3.17
COc1ccc2cc(-c3c(-c4ccncc4)nc(-c4ccc([S+](C)[O-])cc4C)n3C)ccc2c1 (stereo not given) | 1.05 | -1.98 | 4.95 | -0.02 | 3.28 | 0.33 | 3.47 | 0 | 1.15 | -2.89
O=C(Nc1n[nH]c2nc(-c3ccc(O)cc3)c(Br)cc12)C1CC1 | 12.1 | 8.05 | 30.2 | 25.8 | 66.8 | 33.5 | 70.2 | 3.09 | 14.4 | 4.24
NS(=O)(=O)c1ccc(Nc2cc(-c3ccc(O)c(F)c3)n[nH]2)cc1 | 8.67 | 2.73 | 11 | 0.57 | 10.9 | 2.75 | 16.7 | -0.17 | 0.78 | -4.96
c1ccc(-c2n[nH]cc2-c2ccnc(-c3ccc(OCCN4CCOCC4)cc3)c2)nc1 | 4.37 | 5.95 | 7.16 | 8.84 | 6.57 | 6.13 | 4.06 | 2.06 | 3.63 | -0.64
N#Cc1ccc(Oc2nccc(-c3c(-c4ccc(F)cc4)ncn3C3CCNCC3)n2)cc1 | 3.23 | -1.37 | 0.67 | -2.05 | 0.23 | 0.71 | 2.75 | 0.44 | 0.96 | 2.95
COc1ccc(-c2ccc3c(NC(=O)C4CC4)n[nH]c3n2)cc1 | 1.68 | -0.56 | 0.04 | 0.19 | 4.83 | 3.16 | 10.7 | -0.49 | -0.83 | 0.49
O=C1Nc2ccccc2/C1=C/Nc1ccc(-n2cncn2)cc1 | 15.5 | 8.76 | 38.7 | 2.17 | 17.2 | 4.08 | 26.3 | 0.18 | 0.98 | 3.66
